# A selection: hits, their analogues and other compounds. The true share with any hit is near 2.4%.
# D2 ag-1 – human D2 receptor agonism in beta-arrestin assay | DiscoveRx PathHunter D2 beta-arrestin, luminescence, 90 min; 100% = 57 uM dopamine signal | activation, % (no concentration beside the values) | actives 0.084% (n = 360,000); in the data active = activation above about 40%; inconclusive = between about 15% and that limit
#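 DiscoveRx PathHunter D2 beta-arrestin cells (2,100/well) attached overnight, then compound-stimulated 90 min at 37 C in HBSS/10 mM HEPES/0.1% Tween-20 buffer; beta-galactosidase complementation read by luminescence after 1 h at ambient temperature. Dopamine 57 uM final (EC100) as control.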
# D2 antag – antagonizes the human D2 dopamine receptor | HEK293 TREx D2 cells, calcium flux, dopamine EC80 | inhibition, % at 10 µM | actives 2% (n = 340,000) | AID 485344; in the data active = inhibition above about 30%; inactive = below that, where a call was filed; also: 0% is about no effect
#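 Inhibition of EC80 dopamine-driven calcium flux, recorded kinetically, defines activity here; cells are a tetracycline-induced HEK293 T-REx line expressing force-coupled D2.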
# D2 ag-2 – agonists of human D2 dopamine receptor | HEK293 T-REx D2 cells, calcium flux agonist mode | actives 0.53% (n = 340,000) | P14416 | activation, % at 2 µM;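 active = activation over 3 SD above normal in the single-dose calcium agonist read, cut at about 30% in these data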; also: 0% is about no effect
#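 Tetracycline-induced HEK293 T-REx cells with force-coupled D2 receptor, plated overnight at 30 C, loaded with no-wash calcium dye. After a 10 s baseline, compound was pin-added and calcium flux read kinetically for 180 s; calcium rises flagged agonists.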
# B2AR arrestin – recruits beta-arrestin to the human beta2-adrenergic receptor; actives 0.02% (n = 330,000); P07550; beta-arrestin recruitment to beta2AR, cell-based reporter; Potency, µM (series often up to 46.1 µM), for inactives: at the highest dose activation, actives largely listed as activators;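 also: potency is read from the fitted curve at half-maximal effect; 0% = DMSO controls and full agonism = EC100 isoproterenol or metaproterenol; nearly all actives have a fitted effect of over 65% in size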
# Target sequence (P07550 whole entry, looked up): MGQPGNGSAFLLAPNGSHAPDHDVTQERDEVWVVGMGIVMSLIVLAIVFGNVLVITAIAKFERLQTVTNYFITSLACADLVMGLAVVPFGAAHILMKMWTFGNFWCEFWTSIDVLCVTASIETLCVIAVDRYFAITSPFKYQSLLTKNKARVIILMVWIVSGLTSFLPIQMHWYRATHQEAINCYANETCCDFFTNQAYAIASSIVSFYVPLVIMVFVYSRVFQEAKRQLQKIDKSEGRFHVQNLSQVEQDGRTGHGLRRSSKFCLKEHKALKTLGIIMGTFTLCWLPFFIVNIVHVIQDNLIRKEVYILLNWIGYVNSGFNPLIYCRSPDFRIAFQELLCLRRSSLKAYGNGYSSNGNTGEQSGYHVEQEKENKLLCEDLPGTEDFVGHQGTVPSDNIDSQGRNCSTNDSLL
# D2 PAM-1 – human D2 receptor positive allosteric modulation; P14416; DiscoveRx D2 beta-arrestin cells, luminescence, 90 min; 100% = 57 uM dopamine signal; potentiation, % (concentration not given with the values); actives 0.23% (n = 360,000); AID 624464; in the data active = potentiation above about 50%; inconclusive = mostly about 30% to 49%
#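 PathHunter beta-arrestin assay in DiscoveRx D2 cells. Compounds were added with an EC20 of dopamine (50 nM final) for 90 min at 37 deg C. Luminescence was read 1 h after detection reagent, with 57 uM dopamine as the EC100 control.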
# D2 PAM-2 – positive allosteric modulators of human D2 dopamine receptor. actives 0.34% (n = 340,000). potentiation, % at 10 µM. P14416. HEK293 T-REx D2, calcium flux, EC20 dopamine potentiation;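 active = potentiation over 3 SD above the plate norm, cut at about 30% in these data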; also: 0% is about no effect
#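 Using a no-wash calcium dye in inducible, force-coupled HEK293 Trex cells expressing D2, we tracked fluorescence each second for 180 s after compound, then for 180 s after EC20 dopamine to detect augmented signalling.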
# D3 ag – D3 receptor agonism confirmed, beta-arrestin readout. DiscoveRx D3 beta-arrestin cells, luminescence, 90 min. Potency, µM (top dose mostly 76.9 µM), without a hit: at the top dose activation, most hits filed as activators. shares compounds with D2 ag-2. AID 720506. actives 4% (n = 2,300);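 also: potency is read from the fitted curve at half-maximal effect; 100% = dopamine control response; nearly all actives have a fitted effect of over 70% in size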
# D2 ag-3 – D2 receptor agonism, beta-arrestin counterscreen | actives 5.9% (n = 2,300) | DiscoveRx PathHunter D2 beta-arrestin, luminescence, 90 min; response scale: percent relative to full dopamine signal | shares compounds with D2 ag-2 | Potency, µM (doses to about 76.9 µM), inactives show at the highest dose activation, usual class: activators; also: potency is read from the fitted curve at half-maximal effect; % of control where 0% means no effect; nearly all actives have a fitted effect of over 70% in size
# Starred values were filed as active, the others as inactive; u = inconclusive; x = no result shown. Unless noted, calls follow the shape of the dose curve; as a rule, active = well fitted activation curve with a large enough effect; inconclusive = small, poorly fitted or top-dose-only effect; inactive = flat fitted curve, though single readings scatter.
SMILES,D2 ag-1,D2 antag,D2 ag-2,B2AR arrestin,D2 PAM-1,D2 PAM-2,D3 ag,D2 ag-3
COc1ccc(OCCCCN(C)Cc2ccccc2)cc1,0,-2,0,0%,-4,3,x,x
Cc1nc2c(C(=O)NCCc3ccc(Cl)cc3)c[nH]n2c(=O)c1Cc1ccccc1F,x,x,x,x,x,-16,x,x
O=[N+]([O-])c1ccc(/C=C/C2=NN(c3ccccc3)C(c3ccco3)C2)cc1 (centres undefined),-9,26,51*,-3%,-4,11,7%,9%
O=C1C=C(c2cccc(CO)c2)C[C@@H](c2ccc(Cl)cc2)C1,0,52*,0,0%,-3,-2,-6%,5%
CCOC(=O)c1c(C)[nH]c(C(=O)OCc2ccccc2)c1C,-1,-4,1,-1%,-6,-3,x,x
COc1ccc(C(=O)N2CCC(N3CCN(c4ccccc4)CC3)CC2)cc1,12,57*,71*,0%,-25,-20,u,u
Nc1nonc1-n1nnc(C(=O)N/N=C/c2ccc(F)cc2)c1-c1ccc2c(c1)OCO2,-5,x,x,0%,-3,x,3%,-3%
COc1ccccc1NC(=S)N1CCN(c2ccccn2)CC1,1,x,x,-2%,-9,x,-2%,6%
O=C(CCN1CCN(c2ccccc2)CC1)Nc1cccc(Br)c1,-1,75*,60*,0%,-8,-22,21%,12%
CCN(CC)CCCC(C)Nc1c2ccc(Cl)cc2nc2ccc(OC)cc12 (centres undefined),x,-1,7,-1%,x,1,x,x
Cc1ccc(NC(=O)c2ccc(=O)n(CC(=O)Nc3c(C)cc(C)cc3C)n2)cc1,-4,14,0,0%,-5,2,x,x
N#C/C(=N\Nc1ccccc1)C(N)=S,-11,4,1,-1%,-29,-1,-10%,-19%
Cc1ccc(C(=O)NCCSC(C)(C)C)cc1,-2,3,0,-1%,-6,-4,x,x
Cc1sc(N(C(=O)CCc2ccccc2)c2ccc(C(=O)O)cc2)nc1-c1ccccc1,-5,-6,0,0%,-11,0,x,x
Cc1cc2c(=O)n(Cc3ccco3)c(SCC(=O)NCc3ccco3)nc2s1,-2,2,-1,0%,-11,1,x,x
C=CCn1c(CNc2ccccc2)nnc1SCC(=O)N/N=C/c1ccccc1O,3,-3,0,0%,-1,-1,x,x
O=C(O)Cc1sc(N/N=C\c2ccncc2)nc1-c1ccccc1,u,-14,10,0%,2,0,u,2%
N#Cc1cccc(NC(=O)Nc2cccs2)c1,3,1,0,0%,-22,-1,x,x
CCOC(=O)c1cc(C)[nH]c1C,-20,-9,0,0%,-10,9,x,x
COc1ccc(-c2ccc(SCC(=O)N3CCCC3)nn2)cc1OC,1,18,1,0%,6,-2,1%,-2%
COc1cc(OC)c(OC)cc1CCC(C)NCCC(c1ccccc1)c1ccccc1 (centres undefined),14,49*,50*,-1%,-39,-18,3%,u
COCc1c(C(=O)N/N=C\c2cccs2)nnn1-c1nonc1N,-1,5,1,-1%,-3,5,x,x
S=c1[nH]nc(-c2cccnc2)n1/N=C/C=C/c1ccccc1,4,-1,0,0%,-18,6,x,x
CCN(C(=O)CN1C(=O)c2ccccc2S1(=O)=O)C1CCCCC1,0,8,0,0%,2,-10,x,x
CC/C(=N\NC(=O)COc1ccc(Br)cc1)c1ccc(OC)c(OC)c1,-4,x,x,0%,-10,x,x,x
SMILES,D2 ag-1,D2 antag,D2 ag-2,B2AR arrestin,D2 PAM-1,D2 PAM-2,D3 ag,D2 ag-3
COc1ccc(CN=Cc2[nH]c3ccc(Br)c(Cl)c3c2O)cc1,5,43*,51*,-1%,-2,-14,29%,28%
CN(C(=O)c1ccc(NC(=O)Cc2cccc(NC(=O)C3CCN(C(=O)C4CC4)CC3)c2)cc1)C1CCCC1,0,-12,1,0%,-2,22,-6%,-4%
Cn1c(N)c(C(=O)CSc2nnc(-c3cccs3)n2C2CC2)c(=O)[nH]c1=O,u,19,77*,0%,15,-21,21%,21%
O=C(CSc1ccc2nnc(-c3ccncc3)n2n1)NCC1CCCO1 (centres undefined),-5,13,0,4%,-6,12,-11%,-1%
CSCCC(NC(=O)c1ccccc1)C(=O)NCCCSc1ccccc1 (centres undefined),-2,-15,0,0%,-4,17,-4%,-6%
COc1cccc(OC)c1OC(=O)C1CC(=O)N(c2ccc3c(c2)OCCO3)C1 (centres undefined),-1,x,x,0%,2,x,x,x
COC(=O)CSc1cnc2ccccc2n1,-5,13,0,x,-23,12,x,x
O=C(OCc1ccccc1)C1CCN(S(=O)(=O)c2cccs2)CC1,-3,x,x,x,-6,x,x,x
O=C(NCCN1CCN(c2ccccc2)CC1)C1CCN(S(=O)(=O)c2cccs2)CC1,u,x,x,0%,-6,x,u,u
Cn1ccc2ccc(C3=CC(=O)C[C@H](c4ccc(F)cc4)C3)cc21,-3,-10,-1,-1%,-5,-12,-5%,1%
O=C(NCCCn1ccnc1)C(=O)NCC(c1cccnc1)N1CCN(c2ccccc2)CC1 (centres undefined),-4,3,43*,0%,-5,-13,5%,12%
COc1ccc(C)cc1NC(=O)c1cc(S(=O)(=O)NCCC2=CCCCC2)ccc1F,x,x,2,x,x,-15,x,x
O=C(CCN1CCN(c2ccccc2)CC1)Nc1ccc2c(c1)OCO2,u,108*,103*,0%,-14,-27,u,u
CCN(CC)CCCn1c(=S)[nH]c2ncccc2c1=O,4,48*,50*,0%,8,-16,-6%,6%
O=C(CCC1CCCC1)N1CCC(N2CCN(c3ccccc3)CC2)CC1,0,77*,53*,0%,-22,-23,1%,12%
CCOC(=O)N1CCN(Cc2ccc3ccccc3c2)CC1,2,21,34*,0%,-32,-6,-3%,26%

# Screening results: PubChem, National Center for Advancing Translational Sciences (NCATS)
